Assay outcomes as filed in PubChem.
Compounds with a hit are over-represented: about 21% of the library has one in this group of screens.
Gal4-VP16 FLuc – inhibits Gal4-VP16 luciferase reporter, ROR gamma counter-screen; Drosophila S2 Gal4-VP16 UAS-luciferase, luminescence, 20 h; Potency, µM (doses to about 53.6 µM), for the others: at the top dose activity, negative = inhibition, hits mostly inhibitors; 3.5% of 310,000 active;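 further: Gal4-VP16 expression switched on by copper sulfate through the metallothionein promoter; potency means the concentration at half of the fitted maximal effect; nearly all actives have a fitted effect of over 50% in size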
TDP1 cell noCPT – qHTS for Inhibitors of human tyrosyl-DNA phosphodiesterase 1 (TDP1): qHTS in cells in absence of CPT; DT40 Tdp1-/- hTDP1 cells, no CPT, ATP luminescence, 48 h; Potency, µM (doses to about 46.2 µM), without a hit: at the top dose activity change, negative = growth inhibition, usual class: inhibitors; 15% of 420,000 active; further: potency means the concentration at half of the fitted maximal effect; nearly all actives have a fitted effect of over 55% in size
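Compound effects on proliferation are scored in DT40 Tdp1-/-;hTDP1 cells in the absence of CPT. ATP levels (CellTiter-Glo luminescence) are recorded after a ≥48 hr, 37 °C incubation.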
ELG1 DNA repair – inhibitors of ELG1-dependent DNA repair in HEK293T cells; HEK293T ELG1-luciferase reporter, luminescence, 16 h; DNA damage induced by 5-fluorouridine; 2.3% of 330,000 active; Potency, µM (highest dose often 46.1 µM), for inactives: at the top dose activity change, negative = inhibition, usual class: inhibitors; AID 504467; further: potency means the concentration at half of the fitted maximal effect; nearly all actives have a fitted effect of over 55% in size
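Quantitative HTS, concentration-response format. 2,000 cells/well co-treated with 5-fluorouridine and compound, 16 hr in 5% CO2 at 37 °C; ONE-Glo luminescence read after 30 min.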
IL-1B inflam inh – inflammasome signaling inhibition, IL-1 beta readout | activity change, % at 57.5 µM | 4.7% of 360,000 active | THP-1 LPS/ATP IL-1B secretion, AlphaLISA, 16 h; active compounds read low; in the data active means activity change below about -50%; inconclusive means mostly about -30% to -49%
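Secreted IL-1B measured by AlphaLISA bead assay after 16 h compound exposure of THP-1 cells; compounds (final up to 57.5 uM) added 1 h before LPS (250 ng/mL) and ATP (1.25 mM) stimulation; lower signal means less secretion.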
TDP1 cell CPT – DT40-hTDP1 cell growth loss with CPT; chicken DT40 Tdp1-/-;hTDP1 cells + 20 nM CPT, ATP luminescence, 48 h; Potency, µM (top dose mostly 46.2 µM), for inactives: top-dose activity change, negative = growth inhibition, hits mostly inhibitors; 12% of 420,000 active; further: potency means the concentration at half of the fitted maximal effect; nearly all actives have a fitted effect of over 55% in size
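Cell growth measured by CellTiter-Glo luminescence after a minimum 48 h, 37 C compound exposure with 20 nM CPT in Tdp1-knockout DT40 cells stably expressing hTDP1, seeded 400/well; qHTS titration format.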
RORgamma inh – inhibitors of mouse ROR gamma transcriptional activity. P51450. Drosophila S2 Gal4-RORgamma UAS-luciferase reporter, 20 h. Potency, µM (doses to about 53.6 µM), inactives show at the top dose activity change, negative = inhibition, hits mostly inhibitors. 5.4% of 310,000 active. AID 2551; further: potency means the concentration at half of the fitted maximal effect; nearly all actives have a fitted effect of over 60% in size
Target sequence (P51450 whole entry, looked up, the tested form may be a part): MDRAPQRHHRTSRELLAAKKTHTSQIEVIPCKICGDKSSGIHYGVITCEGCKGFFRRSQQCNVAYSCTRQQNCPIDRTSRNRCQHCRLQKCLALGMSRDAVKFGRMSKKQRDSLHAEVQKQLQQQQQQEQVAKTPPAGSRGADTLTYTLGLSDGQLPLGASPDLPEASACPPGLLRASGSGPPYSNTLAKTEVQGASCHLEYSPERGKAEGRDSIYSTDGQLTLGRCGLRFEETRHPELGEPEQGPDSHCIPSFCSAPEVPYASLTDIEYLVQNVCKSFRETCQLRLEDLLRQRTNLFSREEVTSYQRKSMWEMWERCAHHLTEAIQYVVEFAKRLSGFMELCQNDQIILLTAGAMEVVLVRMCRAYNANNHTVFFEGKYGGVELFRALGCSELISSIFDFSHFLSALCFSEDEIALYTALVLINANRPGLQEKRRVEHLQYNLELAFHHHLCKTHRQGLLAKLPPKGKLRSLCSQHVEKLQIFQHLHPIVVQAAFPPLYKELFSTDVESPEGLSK
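Drosophila Schneider cells stably carrying a metallothionein-driven Gal4 DBD–ROR gamma fusion and a UAS-Photinus luciferase reporter were exposed to compound for 1 hr, then induced with copper sulfate (700 uM final) for 20 hr at ambient temperature before luminescence reading.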
Numbers without * were called inactive; ! = not confirmed by another sample; [ ] = another dose, or the depositor's remark. Unless noted, the call rests on the fitted dose curve; in most records, active means well fitted curve in the direction sought with a large enough effect; inconclusive means small, poorly fitted or top-dose-only effect, or another doubt; inactive means no such curve, though single readings can be large; an effect the other way counts as inactive or inconclusive. On the % scale 0 is the no-effect control and ±100 the full control effect.

What do the screens show for `COc1ccc(CCn2c(O)c(C=Nc3cccc(F)c3)c(=O)[nH]c2=O)cc1OC`?
Gal4-VP16 FLuc: -1%; TDP1 cell noCPT: -26%; ELG1 DNA repair: 1%; IL-1B inflam inh: 18; TDP1 cell CPT: inconclusive; RORgamma inh: -5%

Results for CN(CC=CCN(C)P(=S)(N1CC1)N1CC1)P(=S)(N1CC1)N1CC1 ?
TDP1 cell noCPT: 1.8µM*; IL-1B inflam inh: 8; TDP1 cell CPT: 1.6µM*

How did CN[C@@H](C)[C@H]1CC[C@@H](N)[C@@H](O[C@@H]2[C@@H](O)[C@@H](O[C@H]3OC[C@@](C)(O)[C@@H](NC)[C@@H]3O)[C@H](N)C[C@@H]2N)O1 (tested in a mixture with another compound) do in these assays?
Gal4-VP16 FLuc: -4%[17 µM]; RORgamma inh: 0%[2.98 µM]

How did Cc1ccc(-n2c(=O)[nH]c3ccc(Br)cc3c2=O)cc1 do in these assays?
TDP1 cell noCPT: -21%; TDP1 cell CPT: -28%

What do the screens show for `CCOc1cc(OP(=S)(OC)OC)nc(CC)n1`?
Gal4-VP16 FLuc: -6%; RORgamma inh: 18%

What do the screens show for `CCN(CC)CCCC(C)N=C(c1ccccc1)c1c(O)n(C)c(=O)n(C)c1=O` (stereo unspecified)?
Gal4-VP16 FLuc: -1%; TDP1 cell noCPT: -11%; ELG1 DNA repair: 18%; IL-1B inflam inh: 11; TDP1 cell CPT: -21%; RORgamma inh: 0.63µM*

How did Fc1ccc(C[n+]2c(-c3ccccc3)cc(-c3ccccc3)cc2-c2ccccc2)cc1 do in these assays?
TDP1 cell noCPT: 0.58µM*; ELG1 DNA repair: inconclusive; IL-1B inflam inh: 0; TDP1 cell CPT: 1.2µM*

What do the screens show for `O=C(C[C@@H]1NCCC[C@H]1O)Cn1cnc2cc(Br)c(Cl)cc2c1=O`?
TDP1 cell noCPT: -23%; TDP1 cell CPT: -1%

How did CSc1ncc(CN2CCCC(C(=O)c3ccccc3SC)C2)cn1 (stereo unspecified) do in these assays?
Gal4-VP16 FLuc: 2%; TDP1 cell noCPT: inconclusive; ELG1 DNA repair: -10%; IL-1B inflam inh: 65; TDP1 cell CPT: -22%; RORgamma inh: inconclusive

What do the screens show for `C[N+](C)(C)CC1CCCc2ccccc2C1=O` (stereo unspecified)?
TDP1 cell noCPT: 2.6µM*; IL-1B inflam inh: -11; TDP1 cell CPT: 2.9µM*

How did O=P(O)(O)CN1CCNCCN(CP(=O)(O)O)CCNCC1 do in these assays?
TDP1 cell noCPT: 6.5µM*; IL-1B inflam inh: -15; TDP1 cell CPT: 6.5µM*

How did O=[N+]([O-])/C=C/c1c(Cl)cccc1Cl do in these assays?
TDP1 cell noCPT: 1.3µM*; IL-1B inflam inh: -99*; TDP1 cell CPT: 0.46µM*

Results for C=C1[C@H]2C[C@H]3[C@H]4N5C[C@]6(C)CCC[C@]47[C@H]([C@H]2O)[C@]3(C[C@]5(O)[C@H]67)[C@@H]1O ?
TDP1 cell noCPT: 9%; IL-1B inflam inh: 4; TDP1 cell CPT: 11%

What do the screens show for `Clc1ccc(CNCCc2ccc3c(c2)OCO3)cc1`?
Gal4-VP16 FLuc: 2%; TDP1 cell noCPT: -21%; ELG1 DNA repair: -17%; IL-1B inflam inh: -84*; TDP1 cell CPT: 26%; RORgamma inh: -19%

What do the screens show for `COC(=O)C1=C(c2ccc(OCc3ccccc3)cc2)C[C@@H]2CC[C@H]1N2C(=O)NCc1ccc2[nH]ccc2c1`?
TDP1 cell noCPT: inconclusive; IL-1B inflam inh: -4; TDP1 cell CPT: inconclusive

Results for COc1ccc(-c2nc3ccccc3c(=O)o2)cc1 ?
Gal4-VP16 FLuc: -22%; TDP1 cell noCPT: 6%; ELG1 DNA repair: inconclusive; IL-1B inflam inh: -3; TDP1 cell CPT: 9%; RORgamma inh: inconclusive
